JMJD2A Tudor = inhibitors of human JMJD2A Tudor domain; Potency, µM (doses to about 114 µM), for inactives: top-dose activity change, negative = inhibition, usual class: inhibitors; AID 504339; 4.4% of 390,000 active; O75164; AlphaScreen JMJD2A-Tudor / H3K4me3 peptide binding; also: potency is read from the fitted curve at half-maximal effect; % is scaled to controls: 0 for no effect and ±100 for the full control effect; nearly all actives have a fitted effect of over 50% in size
Target sequence (O75164 whole entry, looked up, the tested form may be a part): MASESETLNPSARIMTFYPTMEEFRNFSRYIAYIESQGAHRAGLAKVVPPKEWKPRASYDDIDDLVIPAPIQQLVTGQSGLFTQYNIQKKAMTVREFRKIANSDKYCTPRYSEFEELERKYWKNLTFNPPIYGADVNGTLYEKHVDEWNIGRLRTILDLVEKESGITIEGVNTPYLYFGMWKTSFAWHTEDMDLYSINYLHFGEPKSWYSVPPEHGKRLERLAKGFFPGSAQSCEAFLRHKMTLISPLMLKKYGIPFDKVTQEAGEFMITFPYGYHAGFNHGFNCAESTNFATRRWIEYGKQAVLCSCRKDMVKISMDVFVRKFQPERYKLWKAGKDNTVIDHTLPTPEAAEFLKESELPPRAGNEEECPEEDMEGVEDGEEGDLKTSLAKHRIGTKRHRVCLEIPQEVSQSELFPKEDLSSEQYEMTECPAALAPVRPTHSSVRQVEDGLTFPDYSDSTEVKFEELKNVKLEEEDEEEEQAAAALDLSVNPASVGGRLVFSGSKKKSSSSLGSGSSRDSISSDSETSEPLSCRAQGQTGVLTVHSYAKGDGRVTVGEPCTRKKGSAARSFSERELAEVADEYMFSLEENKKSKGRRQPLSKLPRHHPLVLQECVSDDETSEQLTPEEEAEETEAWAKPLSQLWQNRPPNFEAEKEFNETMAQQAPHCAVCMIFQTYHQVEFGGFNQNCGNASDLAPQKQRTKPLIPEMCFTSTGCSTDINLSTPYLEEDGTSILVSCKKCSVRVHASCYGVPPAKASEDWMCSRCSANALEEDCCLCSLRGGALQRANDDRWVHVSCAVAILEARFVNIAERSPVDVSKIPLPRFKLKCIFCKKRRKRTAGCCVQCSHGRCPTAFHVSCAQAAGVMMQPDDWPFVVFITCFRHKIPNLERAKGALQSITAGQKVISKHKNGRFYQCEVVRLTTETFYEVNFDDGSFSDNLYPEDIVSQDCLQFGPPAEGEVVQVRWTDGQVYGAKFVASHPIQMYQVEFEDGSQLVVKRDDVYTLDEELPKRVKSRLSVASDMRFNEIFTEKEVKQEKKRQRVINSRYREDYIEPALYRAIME
BAZ2B inh = BAZ2B (human) inhibition. Q9UIF8. 4.4% of 360,000 active. AlphaScreen BAZ2B-H3K14Ac peptide displacement. Potency, µM (highest dose often 114 µM), for inactives: at the highest dose activity change, negative = inhibition, most hits filed as inhibitors; also: potency is read from the fitted curve at half-maximal effect; % is scaled to controls: 0 for no effect and ±100 for the full control effect; nearly all actives have a fitted effect of over 60% in size
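BAZ2B 50 nM plus b-H3(5-23)K14Ac 50 nM, PBS pH 7.4/0.01% Tween-20, 30 min RT; compound added (max 110 uM), 30 min RT; streptavidin donor/Ni-chelate acceptor beads 10 ug/mL final, 20 min dark; AlphaScreen read.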
G9a block = G9a (human) methyltransferase inhibition. Q96KQ7. G9a H3K9 monomethylation, AlphaScreen, 2 h. Potency, µM (titrated, usually from 102 µM), without a hit: at the top dose activity, negative = inhibition, actives largely listed as inhibitors. 8.8% of 350,000 active. AID 504332; also: potency is read from the fitted curve at half-maximal effect; % is scaled to controls: 0 for no effect and ±100 for the full control effect; nearly all actives have a fitted effect of over 75% in size
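Using a bead-based AlphaScreen, monomethylated H3K9 product from 2 h room-temperature reactions (G9a 20 nM, peptide 500 nM, SAM 20 uM) was detected with 0.5 ug/mL rabbit anti-H3K9me1 antibody.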
PLK1 PBD inh = inhibitors of human PLK1 polo-box domain binding | P53350 | Plk1 PBD binding of FITC phosphopeptide, fluorescence polarization | Potency, µM, for the others: max response, negative = inhibition, actives largely listed as inhibitors | 2.8% of 360,000 active | AID 720504; also: potency is read from the fitted curve at half-maximal effect; series mostly up to about 57 µM; % is scaled to controls: 0 for no effect and ±100 for the full control effect; nearly all actives have a fitted effect of over 65% in size
HP1b chromo inh = inhibitors of HP1-beta chromodomain binding to methylated histone tails; P83916; AlphaScreen HP1-beta / biotin-H3K9me3 peptide binding; Potency, µM (highest dose often 114 µM), without a hit: at the highest dose activity change, negative = inhibition, hits mostly inhibitors; 0.56% of 390,000 active; also: potency is read from the fitted curve at half-maximal effect; nearly all actives have a fitted effect of over 70% in size
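HP1-beta protein (50 nM final) preincubated 30 min at room temperature with biotinylated H3(1-18)K9me3 peptide (50 nM) in PBS pH 7.4, 0.01% Tween-20, then compound added for 30 min. AlphaScreen streptavidin donor/nickel chelate acceptor beads (10 ug/mL final), 30 min dark, luminescence read.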
PI5P4K alpha inh = PI5P4K alpha (human) kinase inhibition; P48426; PI5P4Kalpha enzyme, ADP-Glo luminescence, 60 min; stronger effect = lower value; max response, %; 1.2% of 330,000 active; active = max response of -50% or lower; inconclusive = between -30% and -50%; inactive = -30% or higher; also: value at the top dose of about 77 µM; % is scaled to controls: 0 for no effect and ±100 for the full control effect
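Compounds were pin-transferred onto PI5P4Kalpha and substrate in HEPES pH 7.4 buffer with EGTA, CHAPS and 5% DMSO. ATP (5 microM final) started the reaction, which ran 60 minutes at room temperature before ADP-Glo detection.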
Starred values were filed as active, the others as inactive; ? = inconclusive; . = no result shown; [ ] = remark or other dose. The list is not random: actives were taken first. Their share in the collection is about 12%. Unless noted, calls follow the shape of the dose curve; as a rule, active = well fitted curve in the direction sought with a large enough effect; inconclusive = small, poorly fitted or top-dose-only effect, or another doubt; inactive = no such curve, though single readings can be large; an effect the other way counts as inactive or inconclusive.

SMILES	JMJD2A Tudor	BAZ2B inh	G9a block	PLK1 PBD inh	HP1b chromo inh	PI5P4K alpha inh
Oc1[nH]c2ccccc2c1C1=NCCCC1	?	50µM*	?	2%	-24%	-2
CCOC(=O)C1CCCN(S(=O)(=O)c2ccc(N3CCCCS3(=O)=O)cc2)C1 (configuration not stated)	-1%	-9%	-20%[12.7 µM]	.	31%	.
CC(=O)N1CCC[C@@]2(CCN(Cc3nccs3)C2)C1	.	.	9%[12.7 µM]	.	.	.
COc1ccccc1Nc1nc(N)nc(CN2CC(C)CC(C)C2)n1 (configuration not stated)	-8%	?	10µM*	-3%	28%	3
COc1ccc(OC)c(C(=O)COC(=O)c2cccnc2Cl)c1	-7%[11.4 µM]	10%	1%	-10%	56%	1
c1ccc(Nc2cccc(Nc3ccccc3)n2)cc1	56µM*	45µM*	7.9µM*	-23%	?	-3
C=CCNC(=S)Nc1c(C(=O)OC)[nH]c2cc(OC)ccc12	?	-22%	11µM*	-18%	34%	0
Cc1cc(S(=O)(=O)Nc2ccc(C(=O)NCCCN3CCCC3=O)cc2)ccc1F	-22%	12%	-5%	-17%	20%	2
O=C(COc1ccccc1F)NCC(c1ccc(F)cc1)N1CCOCC1 (configuration not stated)	-1%	3%	?	0%	56%	4
O=C(CSc1nnc2c3ccccc3c3ccccc3c2n1)Nc1ccccc1	.	-5%[57.1 µM]	45µM*	.	.	.
COC(=O)c1ccc(OCC2c3cc(OC)c(OC)cc3CCN2C(=O)Cc2ccccc2)cc1 (configuration not stated)	-35%	?	-5%[59 µM]	.	1%	.
CCOC(=O)c1cccc(NC(=O)c2nn(-c3ccc(OC)cc3)c(=O)c3c2c2ccccc2n3C)c1	-12%	.	3%[59 µM]	.	18%	.
Cc1cccc(C)c1NC(=O)C1(C)CSCC(=O)N1CCC(C)C (configuration not stated)	.	.	.	-9%	.	0
O=c1c2ccccc2[nH]c(=S)n1CCCN1CCOCC1	-24%	-33%	18µM*	-3%	31%	1
O=C(COc1ccccc1)Nc1nnc(S(=O)(=O)N2CCCC2)s1	?	?	8.9µM*	-15%	46%	-29
Cn1c(=O)c2ccccc2n(CC(=O)NCCC2=CCCCC2)c1=O	1%	0%	28µM*	-5%	10%	0
COC(=O)CNC(c1ccccc1)c1cc(Br)ccc1NC(=O)CCN1CCOCC1 (configuration not stated)	-29%	-28%	3.2µM*	?	5%	5
Cc1cc(C(=O)Nc2sc3c(c2C#N)CCC(C)C3)no1 (configuration not stated)	-12%	0%	19%[59 µM]	-21%	39%	.
CC(C)OCCCN1CN(S(=O)(=O)c2cccs2)c2nc3ccccc3nc21	2%	-24%	20µM*	4%	47%	10
Cc1cc(=O)[nH]c(N/N=C/c2ccc(N(C)C)cc2)n1	25µM*	-19%	-1%	-24%	-8%	3
COc1ccc(CNC(=O)c2cnc3n(c2=O)CCS3)cc1	-11%	7%	45µM*	-12%	38%	-1
CC(C)c1ccc(-c2cc(C(=O)NN3CCN(C)CC3)c3ccccc3n2)cc1	?	-35%	50µM*	-26%	-4%	2
C/C(=N\Nc1ccc(C)c(Cl)c1)c1cccnc1	-17%	-38%	11µM*	-6%	45%	-2
CC1(C)S[C@@H]2[C@H](NC(=O)COc3ccccc3)C(=O)N2[C@H]1C(=O)O (tested in a mixture with another compound)	.	.	29%[21.5 µM]	.	.	.
CC(CCC(C)C(C)(C)C)[C@@H]1CC[C@H]2C3C[C@H](OS(O)(=S)=S)[C@H]4C[C@H](OS(O)(=S)=S)[C@@H](OS(O)(=S)=S)C[C@]4(C)[C@H]3CC[C@]12C (some centres not stated) (tested in a mixture with another compound)	22µM*	.	.	4.7µM*	?	?
